Measurements as given in PubChem BioAssay AID1004 (SRMLSC, 2008).
Active and inactive are the calls of the source.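 The calls were made as follows: active = viability at 10 µM of 29.74% or lower, 3 SD below the compound median; inactive = the rest.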

Assay: viability of HCT116 lacking mutant beta-catenin – cell-based, DP diverse set, validation, pilot screen (AID 1004)
Conditions: HCT116 (mutant beta-catenin deleted) viability, CellTiter-Glo, 60 h; at 10 µM; hits give low values

SMILES | viability
COC(=O)CCc1c(C)[nH]c(C(=O)OCc2ccccc2)c1C | 100% (inactive)
Cn1cnc2c(NCc3ccccc3)nc(NCCO)nc21 | 103% (inactive)
C/C=C1/C2C=C(C)CC1(N)c1ccc(=O)[nH]c1C2 (stereo unspecified) | 106% (inactive)
COc1cc2c(c(OC)c1OC)-c1ccc(OC)c(=O)cc1[C@@H](NC(C)=O)CC2 | 39.6% (inactive)
O=c1c(-c2ccc(O)cc2)coc2cc(O)cc(O)c12 | 96.7% (inactive)
COc1cc(-c2ccc(=O)[nH]n2)ccc1OC(F)F | 105% (inactive)
CC1(C)[C@@H](O[C@H]2O[C@H](C(=O)O)[C@@H](O)[C@H](O)[C@H]2O[C@@H]2O[C@H](C(=O)O)[C@@H](O)[C@H](O)[C@H]2O)CC[C@]2(C)[C@H]3C(=O)C=C4[C@@H]5C[C@@](C)(C(=O)O)CC[C@]5(C)CC[C@@]4(C)[C@]3(C)CC[C@@H]12 | 101% (inactive)
COc1ccc(Cl)cc1C(=O)NCCc1ccc(S(=O)(=O)NC(=O)NC2CCCCC2)cc1 | 97% (inactive)
COc1ccc(CCN(C)CCCC(C#N)(c2ccc(OC)c(OC)c2)C(C)C)cc1OC (stereo unspecified) | 88.8% (inactive)
COc1ccc2cc([C@H](C)C(=O)O)ccc2c1 | 96.8% (inactive)
CN=C(NC#N)NCCSCc1nc[nH]c1C | 98.3% (inactive)
COC(=O)Nc1nc2ccc(C(=O)c3cccs3)cc2[nH]1 | 38.8% (inactive)
COc1ccc2c3c1O[C@H]1C[C@@H](O)C=C[C@@]31CCN(C)C2 | 94% (inactive)
O=C(O)c1cc([N+](=O)[O-])ccc1NCCCc1ccccc1 | 99.6% (inactive)
COc1ccc(-c2cc(C(=O)O)no2)cc1 | 99.2% (inactive)
CC(=O)N1CCN(c2ccc(OC[C@H]3CO[C@](Cn4ccnc4)(c4ccc(Cl)cc4Cl)O3)cc2)CC1 | 76.8% (inactive)

SMILES | viability
COc1cc([C@@H]2c3cc4c(cc3[C@H](O)[C@H]3COC(=O)[C@H]23)OCO4)cc(OC)c1OC | 37.4% (inactive)
C[C@@H]1C[C@@H]([C@@H](C)CC2CC(=O)NC(=O)C2)C(=O)[C@@H](C)C1 | 27.8% (active)
CC1=C(/C=C/C(C)=C/C=C/C(C)=C/C=C/C=C(C)/C=C/C=C(C)/C=C/C(=O)[C@]2(C)C[C@@H](O)CC2(C)C)C(C)(C)C[C@H](O)C1 | 95.5% (inactive)
C=C(C)C1CC=C(C)C(O)C1 (stereo unspecified) | 94.9% (inactive)
CCOC(=O)C(C)(C)Oc1ccc(Cl)cc1 | 98.7% (inactive)
CO/N=C(\C(=O)N[C@@H]1C(=O)N2C(C(=O)O)=C(COC(C)=O)CS[C@H]12)c1csc(N)n1 | 96.4% (inactive)
CC(C)=CCC[C@](C)(O[C@@H]1O[C@H](CO)[C@@H](O)[C@H](O)[C@H]1O)[C@H]1CC[C@]2(C)[C@@H]1[C@H](O)C[C@@H]1[C@@]3(C)CC[C@H](O[C@@H]4O[C@H](CO)[C@@H](O)[C@H](O)[C@H]4O[C@@H]4O[C@H](CO)[C@@H](O)[C@H](O)[C@H]4O)C(C)(C)[C@@H]3[C@@H](O)C[C@]12C | 93.8% (inactive)
Nc1ccn([C@H]2CC[C@@H](CO)O2)c(=O)n1 | 102% (inactive)
CN1CCN(C2Cc3ccccc3Sc3ccc(S)cc32)CC1 (stereo unspecified) | 79.5% (inactive)
Cc1cc2c(C(C)C)c(O)c(O)c(C=O)c2c(O)c1-c1c(C)cc2c(C(C)C)c(O)c(O)c(C=O)c2c1O | 28.5% (active)
NC(=NCc1ccccc1)NC(=O)c1nc(Cl)c(N)nc1N | 88.8% (inactive)
O=c1[nH]cnc2ccccc12 | 98.6% (inactive)
COc1ccc2cc3[n+](cc2c1OC)CCc1cc2c(cc1-3)OCO2 | 99.8% (inactive)
COc1cc(Cc2cnc(N)nc2N)cc(OC)c1OC | 94.7% (inactive)
CN1C2CCC1CC(OC(=O)C(CO)c1ccccc1)C2 (stereo unspecified) | 97.1% (inactive)
